# Compounds without any hit were thinned out: in the full panel of roughly 83,000, 20% have a hit.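 Interpretation: 100, growth as untreated; towards 0, rising growth inhibition; 0, no net growth; 0 to -100, cell death. Compounds scoring below 10 were considered active.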 Activity calls are given as the source filed them.
# Tested on: HCT-15 colon
# Assay: NCI-60 one-dose screen, 48 h (100 = growth as untreated, 0 = no growth, -100 = all killed)
# Details: 10 µM unless noted
row,SMILES,growth
1,Oc1ccc2c3c1OC1[C@@H](O)CC[C@@]4(O)[C@@H](C2)N(CC2CCC2)CC[C@]314 (some centres not stated),99.2% (inactive)
2,CCOC(=O)[C@@H](C)C[C@H](Cc1ccccc1)NC(=O)c1csc([C@@H](C[C@H](C(C)C)N(C)C(=O)[C@@H](NC(=O)[C@H]2C[C@H](O)CCN2C)C(C)C)OC(C)=O)n1,9.76% (active)
3,COC(=O)C12CC(NC(=O)c3csc([C@@H](C[C@H](C(C)C)N(C)C(=O)[C@@H](NC(=O)[C@H]4CCCCN4C)C(C)C)OC(C)=O)n3)(C1)C2,5.8% (active)
4,COC(=O)[C@@H](C)C[C@H](Cc1ccccc1)NC(=O)c1csc([C@@H](C[C@H](C(C)C)N(C)C(=O)[C@H](C)NC(=O)[C@H]2CCCCN2C)OC(C)=O)n1,45.4% (inactive)
5,O=C(CCCCCNC1=CC(=O)c2ccccc2C1=O)NCCC[Te]c1ccccc1,-20.1% (active)
6,CC(=O)O[C@H](C[C@H](C(C)C)N(C)C(=O)[C@@H](NC(=O)[C@H]1CCCCN1C)C(C)(C)C)c1nc(C(=O)N[C@@H](Cc2ccccc2)C[C@H](C)C(=O)O)cs1,5.59% (active)
7,COc1ccc(/C=C\c2cc(OC)c(OC)c(OC)c2)cc1OCC(=O)Nc1nc2ccc(F)cc2s1,45% (inactive)
8,COc1ccc(C(=O)c2cc(OC)c(OC)c(OC)c2)cc1OC(C)=O,12.7% (inactive)
9,C[C@]12C[C@@H](CO)[C@H](O)C[C@@H]1CC[C@@H]1[C@@H]2CC[C@]2(C)[C@@H](O)CC[C@@H]12,105% (inactive)
10,N#CC1(C#N)C(c2ccc(N(CCCl)CCCl)cc2)OC23CCCCC2C1(C#N)C(=N)O3 (configuration not stated),90.6% (inactive)
11,O=[N+]([O-])c1ccc([Se]C2CCCCC2Cl)c([N+](=O)[O-])c1 (configuration not stated),88.3% (inactive)
12,COc1ccc(-n2c(C)nc3cc(OC)c(OC)cc3c2=O)cc1OC,111% (inactive)
13,O=[As](O)(O)c1ccccc1[As](=O)(O)O,91.1% (inactive)
14,COC(=O)[C@@H](C)C[C@H](Cc1ccccc1)NC(=O)c1csc([C@@H](C[C@H](C(C)C)N(C)C(=O)C2(NC(=O)[C@H]3CCCCN3C)CC2)OC(C)=O)n1,20.5% (inactive)
15,CN1C(=O)C23CC4(C56CC78SSC(CO)(C(=O)N7C5Nc5ccccc56)N(C)C8=O)c5ccccc5NC4N2C(=O)C1(CO)SS3 (configuration not stated),-82.3% (active)
16,CCNc1nc(Cl)nc(NCC)n1,112% (inactive)
17,COc1ccc(C2=CC(c3ccc(OC)c(OC)c3)c3c(c4ccccc4oc3=O)O2)cc1OC (configuration not stated),13.6% (inactive)
18,COC(=O)[C@H](Cc1ccccc1)NNC(=O)c1csc([C@@H](C[C@H](C(C)C)N(C)C(=O)[C@@H](NC(=O)[C@H]2CCCCN2C)C2CC2)OC(C)=O)n1,13.9% (inactive)
19,Clc1ccc(CSC(Cn2ccnc2)c2ccc(Cl)cc2Cl)cc1 (configuration not stated),29% (inactive)
20,C=CC1=C[C@@H]2[C@@H]3O[C@]4(CC[C@H](O4)[C@@H](C)C[C@@H](O)C3=O)C[C@H](O)C3=NCC[C@@]32CC1,-13.9% (active)
21,COC1CC2c3ccccc3C1C(C)=[N+]2C (configuration not stated),101% (inactive)
22,Cc1cc(N(CCCl)CCCl)ccc1C=Nc1ccc(-c2csc(Cc3ccccc3)n2)cc1,76.1% (inactive)
23,N/C(=N/N=C/c1ccncc1)N[N+](=O)[O-],97.3% (inactive)
24,CCN1C(=O)C(=C/C=C/c2ccccc2)C(=O)N(CC)C1=O,62.6% (inactive)
25,CC(=O)O[C@H](C[C@H](C(C)C)N(C)C(=O)[C@@H](NC(=O)[C@H]1CCCCN1C)C(C)C)c1cccc(C(=O)N[C@@H](Cc2ccccc2)C[C@H](C)C(=O)O)n1,9.65% (active)

# Tested on: HT29 colon
# Assay: as above
# Details: 10 µM unless noted
row,SMILES,growth
1,ClCCN(CCCl)Cc1ccc(Nc2ccnc3cc(Cl)ccc23)cc1,10.2% (inactive)
2,N#CCCNc1ccccc1,108% (inactive)
3,C[C@]12CCc3sc(NCCc4ccccc4)nc3C1=CC[C@@H]1[C@@H]2CC[C@]2(C)C(=O)CC[C@@H]12,34.3% (inactive)
4,Cc1cnc(/C=C/C(=O)O)cc1-c1cc2c(cc1C)C(C)(C)CCC2(C)C,68.3% (inactive)
5,C[C@@H]1CCC2[C@@H](C)[C@H](OC(=O)CCC(=O)NCCNC(=O)Cc3cc(=O)oc4cc(N(C)C)ccc34)O[C@@H]3O[C@]4(C)CC[C@@H]1C23OO4 (some centres not stated),26.4% (inactive)
6,CCN(CCO)C(Cc1ccccc1)c1ccccc1 (configuration not stated),98.5% (inactive)
7,CC1=C2[C@@H](CC1)[C@]1(C)O[C@@](C(C)C)(C[C@H]1O)[C@H]2OC(=O)C1CC1c1ccccc1 (some centres not stated),103% (inactive)
8,COC(=O)[C@@H](C)C[C@H](Cc1ccccc1)NC(=O)c1nc([C@@H](C[C@H](C(C)C)N(C)C(=O)[C@@H](NC(=O)[C@H]2C[C@H](O)CCN2C)C(C)C)OC(C)=O)sc1C(C)C,-15.3% (active)
9,COc1cc(C=Nc2cc(Cl)cc(Cl)c2)ccc1N(CCCl)CCCl,81.5% (inactive)
10,COC(=O)[C@@H](C)C[C@H](Cc1ccccc1)NC(=O)c1csc([C@@H](C[C@H](C(C)C)N(C)C(=O)[C@@H](NC(=O)[C@H]2CCCN2C)C2CC2)OC(C)=O)n1,6.25% (active)
11,NC(=S)c1cn(C2OC(CO)C(O)C2O)c2ncnc(N)c12 (configuration not stated),2.78% (active)
12,O=C(N/N=C/c1ccc(N(CCCl)CCCl)cc1)c1cccc2ccccc12,39.4% (inactive)
13,Oc1ccc2c3c1OC1[C@@H](O)CC[C@@]4(O)[C@@H](C2)N(CC2CCC2)CC[C@]314 (some centres not stated),98% (inactive)
14,CCOC(=O)[C@@H](C)C[C@H](Cc1ccccc1)NC(=O)c1csc([C@@H](C[C@H](C(C)C)N(C)C(=O)[C@@H](NC(=O)[C@H]2C[C@H](O)CCN2C)C(C)C)OC(C)=O)n1,0.338% (active)
15,COC(=O)C12CC(NC(=O)c3csc([C@@H](C[C@H](C(C)C)N(C)C(=O)[C@@H](NC(=O)[C@H]4CCCCN4C)C(C)C)OC(C)=O)n3)(C1)C2,2.39% (active)
16,COC(=O)[C@@H](C)C[C@H](Cc1ccccc1)NC(=O)c1csc([C@@H](C[C@H](C(C)C)N(C)C(=O)[C@H](C)NC(=O)[C@H]2CCCCN2C)OC(C)=O)n1,9.42% (active)
17,O=C(CCCCCNC1=CC(=O)c2ccccc2C1=O)NCCC[Te]c1ccccc1,-47.5% (active)
18,CC(=O)O[C@H](C[C@H](C(C)C)N(C)C(=O)[C@@H](NC(=O)[C@H]1CCCCN1C)C(C)(C)C)c1nc(C(=O)N[C@@H](Cc2ccccc2)C[C@H](C)C(=O)O)cs1,1.32% (active)
19,COc1ccc(/C=C\c2cc(OC)c(OC)c(OC)c2)cc1OCC(=O)Nc1nc2ccc(F)cc2s1,39.9% (inactive)

row,SMILES,growth
1,COc1ccc(C(=O)c2cc(OC)c(OC)c(OC)c2)cc1OC(C)=O,18.8% (inactive)
2,C[C@]12C[C@@H](CO)[C@H](O)C[C@@H]1CC[C@@H]1[C@@H]2CC[C@]2(C)[C@@H](O)CC[C@@H]12,84% (inactive)
3,N#CC1(C#N)C(c2ccc(N(CCCl)CCCl)cc2)OC23CCCCC2C1(C#N)C(=N)O3 (configuration not stated),106% (inactive)
4,O=[N+]([O-])c1ccc([Se]C2CCCCC2Cl)c([N+](=O)[O-])c1 (configuration not stated),60.7% (inactive)
5,COc1ccc(-n2c(C)nc3cc(OC)c(OC)cc3c2=O)cc1OC,106% (inactive)
6,O=[As](O)(O)c1ccccc1[As](=O)(O)O,109% (inactive)
7,COC(=O)[C@@H](C)C[C@H](Cc1ccccc1)NC(=O)c1csc([C@@H](C[C@H](C(C)C)N(C)C(=O)C2(NC(=O)[C@H]3CCCCN3C)CC2)OC(C)=O)n1,9.71% (active)
8,CN1C(=O)C23CC4(C56CC78SSC(CO)(C(=O)N7C5Nc5ccccc56)N(C)C8=O)c5ccccc5NC4N2C(=O)C1(CO)SS3 (configuration not stated),-77.3% (active)
9,CCNc1nc(Cl)nc(NCC)n1,107% (inactive)
10,COc1ccc(C2=CC(c3ccc(OC)c(OC)c3)c3c(c4ccccc4oc3=O)O2)cc1OC (configuration not stated),3.84% (active)
11,COC(=O)[C@H](Cc1ccccc1)NNC(=O)c1csc([C@@H](C[C@H](C(C)C)N(C)C(=O)[C@@H](NC(=O)[C@H]2CCCCN2C)C2CC2)OC(C)=O)n1,4.57% (active)
12,Clc1ccc(CSC(Cn2ccnc2)c2ccc(Cl)cc2Cl)cc1 (configuration not stated),30.5% (inactive)
13,C=CC1=C[C@@H]2[C@@H]3O[C@]4(CC[C@H](O4)[C@@H](C)C[C@@H](O)C3=O)C[C@H](O)C3=NCC[C@@]32CC1,-13.6% (active)
14,COC1CC2c3ccccc3C1C(C)=[N+]2C (configuration not stated),96.6% (inactive)
15,Cc1cc(N(CCCl)CCCl)ccc1C=Nc1ccc(-c2csc(Cc3ccccc3)n2)cc1,88.3% (inactive)
16,N/C(=N/N=C/c1ccncc1)N[N+](=O)[O-],101% (inactive)
17,CCN1C(=O)C(=C/C=C/c2ccccc2)C(=O)N(CC)C1=O,66% (inactive)
18,CC(=O)O[C@H](C[C@H](C(C)C)N(C)C(=O)[C@@H](NC(=O)[C@H]1CCCCN1C)C(C)C)c1cccc(C(=O)N[C@@H](Cc2ccccc2)C[C@H](C)C(=O)O)n1,2.72% (active)

# Source: PubChem BioAssay (NCI)
